Screening data as filed in PubChem.
KDM5B inh = blocks human KDM5B histone demethylase activity; Q9UGL1; hit rate 2.6% among 220,000; KDM5B demethylase, FDH-coupled NADH fluorescence (FDH is formaldehyde dehydrogenase); Potency, µM (top dose mostly 57.7 µM), usual class: inhibitors; AID 1347165; active = well fitted inhibition curve with a large enough effect; note: 0% is about no effect; nearly all actives have a fitted effect of over 70% in size
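Measured: NADH fluorescence change, 30 min, RT. System: KDM5BΔAP 200 nM final, H3K4me3 peptide, α-KG, Fe(II), ascorbate, NAD⁺ plus FDH, pH 7.5 HEPES. Compounds: titrated, 10 min pre-incubation with enzyme.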
* = called active by the depositor. Many of the other results were omitted from the sample, so hits are more common in it than they were. Potency is the fitted concentration of half-maximal effect.

COc1ccc(CCNC(=O)Cc2c(C)c3ccc(OC)c(C)c3oc2=O)cc1 was read as KDM5B inh inactive.
O=C(Nc1ccc(Cc2ccncc2)cc1)Nc1ccc(F)cc1F was read as KDM5B inh inactive.
For COCCN(CC1CC1)C(=O)c1ccc2nc(-c3ccc(F)cc3)cn2c1 the results were KDM5B inh 25µM*.
For O=C(O)c1cc(C2CC2)nc2c1c(C1CC1)nn2-c1ccc(F)cc1 the results were KDM5B inh inactive.
Screening CN(C)c1ncc2c(n1)C(C)(C(=O)Nc1ccncc1)CCC2 (stereo not drawn) returned KDM5B inh 32µM*.
Cc1ccc2oc(C(=O)NCc3ccc4c(c3)OCO4)cc(=O)c2c1 was read as KDM5B inh inactive.
For Cc1ccc(-c2cc3c(=O)n(CCNC(=O)c4ccc(Cl)cc4)ccn3n2)c(C)c1 the results were KDM5B inh inactive.
`CC(C)(C)OC(=O)N1CC(NCc2cccc(F)c2)C1` gave KDM5B inh inactive.
CCN1CCN(c2ccc(NC(=O)c3cccc(S(=O)(=O)NCc4cccs4)c3)cc2)CC1 was read as KDM5B inh inactive.
CCCCCNC(=O)Cc1csc2nc(C)c(-c3cc(C)n(-c4cc(F)ccc4C)n3)c(=O)n12 was read as KDM5B inh 25µM*.
O=S(=O)(c1ccc(Oc2ccc3ccccc3c2)nc1)N1CCOCC1 was read as KDM5B inh inactive.
Cc1ccc(N2C(=O)N(CC(=O)NCc3ccccc3)c3ccccc3S2(=O)=O)c(C)c1 was read as KDM5B inh inactive.
Screening CCn1nc(C)c(-c2cc(C(=O)NCC3Cn4cccc4C(=O)N3C)no2)c1C (stereo not drawn) returned KDM5B inh inactive.
`CC1(C)Cc2c(C#N)c(Nc3ccccc3)n3c(SCC(=O)O)nnc3c2CO1` gave KDM5B inh inactive.
CC(C)(C)NC(=O)c1ccc(NC(=O)C2(C)CC2(Cl)Cl)cc1 (stereo not drawn) was read as KDM5B inh inactive.
Screening N#Cc1cccc(CN[C@@H]2CO[C@H](CNC(=O)c3cccs3)[C@H]2O)c1 returned KDM5B inh inactive.
Screening O=C(O)CCCc1c(-c2ccccn2)[nH]c2ccccc12 returned KDM5B inh inactive.
For Cc1ccccc1OCCN(C)C(=O)c1cc(C2CC2)nc2ccccc12 the results were KDM5B inh inactive.
Screening Cc1ccc(-c2ccc3nnc(CNC(=O)c4cnccn4)n3n2)cc1 returned KDM5B inh 13µM*.
For Cn1nc(C(=O)Nc2nc3c(s2)CCC3)c2ccccc2c1=O the results were KDM5B inh inactive.
`Cc1cn2nc(-c3nc(C4CCCN(C(=O)c5ccccc5F)C4)no3)cc2c(=O)[nH]1` (stereo not drawn) gave KDM5B inh 28µM*.
`COc1ccc(-c2nnc3ccc(NCC(C)C)nn23)nc1` gave KDM5B inh 35µM*.
Screening Cc1ccc(NC(=O)Cn2c(-c3ccccc3)nc(C)c(CCO)c2=O)cc1Cl returned KDM5B inh inactive.
Screening CC(C)C(NS(=O)(=O)Cc1ccc(F)cc1)c1cccs1 (stereo not drawn) returned KDM5B inh inactive.
COc1cc(C)c(NC(=O)Cn2cnc3c2c(=O)n(C)c(=O)n3C)cc1OC was read as KDM5B inh inactive.
Screening O=C(CN1CCCCC1)Nc1oc2ccccc2c(=O)c1-c1ccc(Cl)cc1 returned KDM5B inh inactive.
For Cc1cc(C2CCCN2Cc2coc(-c3cccc(Cl)c3)n2)on1 (stereo not drawn) the results were KDM5B inh inactive.
`N#Cc1ccc(OCCOC(=O)c2cccc(Cl)c2)cc1` gave KDM5B inh inactive.
O=C(NCCc1ccccc1)N(C1CCOCC1)C1CCN(Cc2ccccc2)CC1 was read as KDM5B inh inactive.
For CC(C)C1CN(c2cncc(C(=O)N3CCCC3)n2)CCC(=O)N1CC1CC1 (stereo not drawn) the results were KDM5B inh 28µM*.
`CC1=C[C@@H](CN2CCOCC2)[C@H](C(C)C)C[C@H]1Cc1nnc(C)o1` gave KDM5B inh inactive.
N#Cc1cccc(CSc2nccc(C(F)(F)F)n2)c1 was read as KDM5B inh inactive.
`CN(C)c1nc2c(c(=O)[nH]1)CCN(Cc1cc(Cl)ccc1F)CC2` gave KDM5B inh inactive.
For CC(C)c1ncc(-c2cc(C(=O)N(C)C(C)C)c3ccc(F)cc3n2)cn1 the results were KDM5B inh inactive.
`O=C(/C=C/c1cccc(Br)c1)c1ccc(N2CCOCC2)cc1` gave KDM5B inh inactive.
`O=C(CC1CCCC1)N1CCN(c2nc3ccccc3o2)CC1` gave KDM5B inh inactive.
For CC1Oc2ccc(NC(=O)Cc3ccc(F)cc3)cc2CN(Cc2ccc(Cl)cc2)C1=O (stereo not drawn) the results were KDM5B inh inactive.
CC(=O)c1cc(F)ccc1Oc1nc(C)nc2sc3c(c12)CCC3 was read as KDM5B inh inactive.
Screening CC(=O)c1ccccc1NC(=O)COC(=O)c1ccc2ccccc2n1 returned KDM5B inh inactive.
For COc1cccc(Nc2ncc3c(n2)C(C)(C(=O)NCC2CC2)CC3)c1 (stereo not drawn) the results were KDM5B inh inactive.
For C[C@H](NC(=O)c1ccccc1)C(=O)N1CCN(c2ccccc2)CC1 the results were KDM5B inh inactive.
For Cc1ccc(CNc2ccc(-c3nc(-c4cccnc4)no3)cc2[N+](=O)[O-])cc1 the results were KDM5B inh inactive.
CCN(CC)S(=O)(=O)c1cccc(NC(=S)Nc2cc(C)ccc2C)c1 was read as KDM5B inh inactive.
COc1ccc(OC)c(CN2CCN(Cc3ccc(C(F)(F)F)cc3)CC2)c1 was read as KDM5B inh inactive.
`CC(C)Cc1ccc(C(C)NC(=O)CCNC(=O)C(C)(C)C)cc1` (stereo not drawn) gave KDM5B inh inactive.
Screening O=C(NC1CCCCCC1)c1ccc2nccn2c1 returned KDM5B inh 28µM*.
For CC1CCC(C(=O)Nc2ccc(-c3nnc4n3CCCC4)cc2)CC1 (stereo not drawn) the results were KDM5B inh inactive.
For O=C(NC1CCC(c2ccccc2)CC1)c1ccncc1 (stereo not drawn) the results were KDM5B inh inactive.
`CSc1cccc(NC(=O)c2cccc(C)c2)c1` gave KDM5B inh inactive.
For COc1ccccc1-c1nnc(C2CCN(C(=O)c3ccc(C)cc3)CC2)o1 the results were KDM5B inh inactive.
For CCCCn1c(N)c(N(CCC)C(=O)c2cccnc2SC)c(=O)[nH]c1=O the results were KDM5B inh inactive.
O=C(c1nc(-c2ccc(F)cc2)c2cnccn12)N1CCCC1 was read as KDM5B inh 32µM*.
Screening CN(C)C[C@@H]1CN(c2ncccn2)C[C@H]1NC(=O)c1ccccc1Cl returned KDM5B inh 22µM*.
For COc1ccc2[nH]c3c(c2c1)CCNC31CCN(C(C)C)CC1 the results were KDM5B inh 22µM*.
For O=C(Cn1ccn2nc(-c3ccccc3)c(CO)c2c1=O)NCc1ccc(F)cc1F the results were KDM5B inh inactive.
